The campaign covered roughly 310,000 compounds. About 14,000 (4.5%) showed an effect of 50% or more. The effect is printed as a negative number. What follows is part of a selection rich in strong results, with near analogues and random picks from the rest.
What follows are molecules tested against human ether-à-go-go-related gene (hERG) potassium channel (human, UniProt Q12809) (assay: primary screen, population patch clamp on CHO cells stably expressing hERG; higher = less effect of the substance).
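Also: peak tail current of the secondary pulse compared with the same well before compound.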

Chain of human ether-à-go-go-related gene (hERG) potassium channel (Q12809 whole entry, looked up): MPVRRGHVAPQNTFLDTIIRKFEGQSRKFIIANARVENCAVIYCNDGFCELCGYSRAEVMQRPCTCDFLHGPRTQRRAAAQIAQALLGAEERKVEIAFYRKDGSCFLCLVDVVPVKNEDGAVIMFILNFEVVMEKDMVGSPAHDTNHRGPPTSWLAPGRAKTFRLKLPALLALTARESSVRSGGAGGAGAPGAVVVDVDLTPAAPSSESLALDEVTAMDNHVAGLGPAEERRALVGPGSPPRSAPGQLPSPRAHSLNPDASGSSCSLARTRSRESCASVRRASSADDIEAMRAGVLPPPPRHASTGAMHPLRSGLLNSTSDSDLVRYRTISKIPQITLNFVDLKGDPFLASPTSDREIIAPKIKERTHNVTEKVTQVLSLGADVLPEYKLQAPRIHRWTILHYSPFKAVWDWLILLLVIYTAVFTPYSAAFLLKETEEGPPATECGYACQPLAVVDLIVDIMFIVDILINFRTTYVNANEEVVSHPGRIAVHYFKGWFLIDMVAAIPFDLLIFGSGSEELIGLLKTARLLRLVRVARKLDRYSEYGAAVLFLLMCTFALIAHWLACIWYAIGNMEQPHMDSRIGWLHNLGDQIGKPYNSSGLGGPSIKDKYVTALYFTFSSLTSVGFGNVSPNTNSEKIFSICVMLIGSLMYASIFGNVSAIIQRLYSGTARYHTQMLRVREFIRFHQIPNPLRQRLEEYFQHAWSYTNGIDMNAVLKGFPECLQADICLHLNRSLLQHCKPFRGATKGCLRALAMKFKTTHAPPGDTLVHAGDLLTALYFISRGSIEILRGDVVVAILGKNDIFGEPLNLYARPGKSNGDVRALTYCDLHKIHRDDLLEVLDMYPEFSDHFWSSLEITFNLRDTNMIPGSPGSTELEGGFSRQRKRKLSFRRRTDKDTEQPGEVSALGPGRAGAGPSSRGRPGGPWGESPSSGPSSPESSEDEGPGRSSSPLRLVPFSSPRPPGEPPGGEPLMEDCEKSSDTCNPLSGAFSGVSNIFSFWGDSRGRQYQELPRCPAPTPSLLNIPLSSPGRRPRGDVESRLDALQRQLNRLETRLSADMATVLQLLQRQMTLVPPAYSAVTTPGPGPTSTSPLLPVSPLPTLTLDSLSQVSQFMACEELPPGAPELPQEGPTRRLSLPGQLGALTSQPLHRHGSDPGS

Row | Structure (SMILES) | hERG current change (%, negative = inhibition) at 10uM [%]
1 | Cc1ccccc1NC(=O)C1CCN(C2=NS(=O)(=O)c3ccccc32)CC1 | -15.2
2 | CCN1/C(=C/C(C)=O)Sc2ccc(OC)cc21 | -12.7
3 | C=CCn1c(SCc2ccc(OC)cc2)nnc1-c1cccnc1 | -26.9
4 | Cn1c(CNC(=O)c2cccs2)n[nH]c1=S | 18.1
5 | Cc1cc(C)c2sc(N(CCCN(C)C)C(=O)c3ccc(S(=O)(=O)N(C)C4CCCCC4)cc3)nc2c1.Cl | -81.4
6 | COc1ccc(S(=O)(=O)N2CCOC23CCN(S(=O)(=O)c2ccccc2)CC3)cc1 | 8.72
7 | OCC1(CCc2ccccc2)CCCN(C/C=C/c2ccccc2)C1 (stereo not shown) | -73.5
8 | COc1ccc(CCNc2nc(C)cc(C)n2)cc1OC.Cl | 17.4
9 | O=C(c1ccc2nc3ccc(Cl)cc3c(=O)n2c1)N1CCC2(CC1)OCCO2 | -40.3
10 | O=C(Nc1ccccc1)/C(=C/c1ccc([N+](=O)[O-])cc1)NC(=O)c1ccco1 | 6.42
11 | CCN(CC)CCN(C(=O)C1=COCCO1)c1nc2cc3c(cc2s1)OCO3.Cl | -72
12 | CSc1ccccc1C(=O)NCC1CCCO1 (stereo not shown) | -11.8
13 | CCOC(CCn1c(SCc2ccc([N+](=O)[O-])cc2)nc2ccccc2c1=O)OCC | -39
14 | CCOc1ccccc1C1CC(=O)NC(SCC(=O)Nc2nccs2)=C1C#N (stereo not shown) | -0.586
15 | Cc1ccc(CN2CCN(Cc3cnc(C)[nH]3)CC2CCO)cc1 (stereo not shown) | 10.8
16 | COc1ccc2[nH]c(=O)c(CN(CCO)S(=O)(=O)c3c(C)ccc4nsnc34)cc2c1 | -3.86
17 | CCOC(=O)N1CCN(C(=O)c2cccn3c(=O)c4cc(Cl)ccc4nc23)CC1 | -65.7
18 | Cn1nc(C(=O)Nc2ccccc2N2CCOCC2)ccc1=O | -24.4
19 | COc1ccc2cc1Oc1ccc(cc1)C[C@H]1c3cc(c(OC)cc3CCN1C)Oc1c(O)c(OC)cc3c1[C@H](C2)N(C)CC3 | -47.7
20 | CCN(CC)CCCNC(=O)C1CCN(C(=O)c2cc3sccc3n2Cc2ccc(F)cc2)CC1 | -2.11
21 | CN(C)c1ccnc2sc3c(=O)n(-c4ccccc4)cnc3c12 | -17.9
22 | CC(=O)N1N=C(c2ccccc2)CC1c1ccc2c(c1)OCO2 (stereo not shown) | 1.98

Row | Structure (SMILES) | hERG current change (%, negative = inhibition) at 10uM [%]
23 | Nc1c2c(nc3ccccc13)N(C1CCCCC1)CC2 | -65.6
24 | COc1ccc(C2c3c(ccc4ccccc34)Oc3ncn4nc(Cc5ccccc5)nc4c32)cc1OC (stereo not shown) | -7.49
25 | N#Cc1cc(Cl)c(NCC2CCCO2)cc1C#N (stereo not shown) | 7.45
26 | C#CCOCCOCCOCCNc1nc(N2CCN(C(=O)[C@H]([C@@H](C)CC)n3cc([C@@H](N)Cc4ccc(O)cc4)nn3)CC2)nc(N2CCN(C(=O)[C@H](Cc3cc4ccccc4[nH]3)n3cc([C@@H](N)C(C)CC)nn3)CC2)n1.Cl (stereo partly shown) | 3.33
27 | O=C(NCCCN1CCOCC1)c1cc(Cl)ccc1Cl | 11.5
28 | CCc1ccc(CN2CCC(n3nccc3NC(=O)c3ccccc3C)CC2)cc1 | -76.2
29 | CCc1ccc(CNC(=O)c2ccc(NC(=O)C3=CSCCO3)cc2)cc1 | -23
30 | CC(C)c1ccc(N(CC(=O)N/N=C/c2ccc(OC3CSC3)cc2)S(=O)(=O)c2ccccc2)cc1 | 12.8
31 | CC(=O)N(C)c1ccc(NC(=O)Nc2cccc3ccccc23)cc1 | -2.88
32 | CCOC(=O)c1c(NC(=O)C2CCCCC2)sc2c1CCN(CC)C2.Cl | -51.7
33 | CCOc1ccc(S(=O)(=O)NNC(=S)Nc2ccc(Br)cc2)cc1 | 5.35
34 | COc1ccc(/C=N/N2C(=O)C3C4C=CC(C4)C3C2=O)cc1[N+](=O)[O-] (stereo not shown) | -6.14
35 | OCCCc1cn(CC2CCCCC2)nn1 | 2.61
36 | Cc1ccc2nc(Cl)c3cc(C(=O)N(CCN(C)C)Cc4ccco4)sc3c2c1 | -39.8
37 | CCOC(=O)n1c(=O)[nH]c2ccc(Br)cc21 | 2.18
38 | OCCCn1c(CCNc2nc(-c3ccc(F)cc3)cs2)nc2cc(C(F)(F)F)ccc21 | -32.3
39 | CCOC(=O)c1[nH]ncc1CN1CCCC(C(=O)c2cccc3ccccc23)C1 (stereo not shown) | -45.8
40 | O=C(C1CCN(c2nc(-c3ccccc3)nc3c2CCC3)CC1)N1CCCC1 | -35.8
41 | COC(=O)c1ccccc1NC(=O)NC1CCCCC1 | 5.86
42 | O=C(NC(=S)NCCc1ccccn1)c1ccco1 | 17.4
43 | CCOC(=O)c1ccc(NC(=S)N(CCCN2CCN(CC)CC2)Cc2cccs2)cc1 | -69.1
44 | CC(C)CCN1CC(C(=O)N2CCN(c3ccc(F)cc3)CC2)CC1=O (stereo not shown) | -25.4

Row | Structure (SMILES) | hERG current change (%, negative = inhibition) at 10uM [%]
45 | COc1cccc(C(=O)Nc2cnn(C(C)C)c2)c1 | 9.94
46 | Cc1ccc(-n2c(SCC(=O)NCc3cccs3)nnc2-c2ccoc2C)cc1 | -74.8
47 | COc1ccc(C(=O)N/N=C/c2ccc(OC)c(CN3CCN(c4ccc(F)cc4)CC3)c2)cc1 | -74.2
48 | CC(C)Nc1nc(NNc2nc(Cl)nc(NC(C)(C)C)n2)nc(NC(C)C)n1 | 10.1
49 | CCOC(=O)n1c(=O)n(C)c2ccc(Br)cc21 | -7.75
50 | CC(=O)Nc1ccc(S(=O)(=O)N2CCSC2C(=O)O)cc1 (stereo not shown) | 0.312
51 | CCN(CC)c1ccc(CNc2nc3ccccc3n2CC)cc1 | -23.5
52 | CN1CCN(C(=O)c2ccccc2NC(=O)CCN2C(=O)c3ccccc3C2=O)CC1 | -3.71
53 | O=C(NCC(c1ccco1)N1CCc2ccccc21)c1ccc([N+](=O)[O-])cc1 (stereo not shown) | -18.3
54 | CC(=O)Nc1ccc(SC[C@H](Cc2ccccc2)N2CC[C@@H](C)CCC2=O)cc1 | -8.11
55 | CCc1cc(=O)oc2c(C)c(OCC(=O)N3C[C@H]4C[C@@H](C3)c3cccc(=O)n3C4)ccc12 | 5.08
56 | CCCCn1c2ccc(C)cc2c2nnc(SCCN3CCCCC3)nc21 | -74.3
57 | Cc1c(C)c2ccc(O[C@@H]3O[C@H](CO)[C@@H](O)[C@H](O)[C@H]3O)c(C)c2oc1=O | 11.7
58 | O=C(NCSc1ccnc(SCNC(=O)c2ccccc2)n1)c1ccccc1 | -28
59 | Cc1ccc(N2CC(C(=O)Nc3ccc(C)c(S(=O)(=O)N(C)C)c3)CC2=O)cc1 (stereo not shown) | -25.2
60 | N#CC(C#N)=NNc1ccc([N+](=O)[O-])cc1 | -2.55
61 | CCCC(=O)N1CCN(c2ccc(NC(=O)c3cc4ccccc4o3)cc2Cl)CC1 | -56.8
62 | CCOc1ccccc1NC(=O)NC1(C(=O)N2CCOCC2)CCCCC1 | 15.6
63 | NC(=O)c1ccsc1NC(=O)COC(=O)c1ccc(Cl)c(N)c1 | -3.1
64 | Cn1c(=O)[nH]c(=O)c2c1nc(SCC(=O)O)n2CCCc1ccccc1 | 3.89
65 | O=C(CN1CCN(Cc2ccccc2)CC1)N/N=C/c1cccs1 | -22.9
66 | CC12CCC(C(=O)N(CC(O)CN3CCN(Cc4ccccc4)CC3)C1=O)C2(C)C.Cl (stereo not shown) | -6.03

Row | Structure (SMILES) | hERG current change (%, negative = inhibition) at 10uM [%]
67 | COc1ccc(CN2CCN(CCSc3ccc(C)cc3)CC2)c(OC)c1OC.O=C(O)C(=O)O | -58.5
68 | CCOc1cc(CNCCO)c(Cl)cc1OCC(=O)NCCc1ccccc1 | -6.82
69 | CN(C)S(=O)(=O)c1cc(NC(=O)CSc2cccc[n+]2[O-])ccc1Cl | 9.64
70 | CCCCCCC(=O)N/N=C/c1ccc(Br)cc1 | 1.25
71 | CCOc1ccccc1CNS(=O)(=O)c1cc(-c2cc(C)no2)ccc1OC | -18.4
72 | CCC(C)(C(=O)NC1CCCCC1)N(CC1CCCO1)C(=O)CNC(=O)c1ccccc1 (stereo not shown) | 6.13
73 | CN(C)CCCOc1cccc(Oc2ccccc2)c1.O=C(O)C(=O)O | -34.5
74 | CCOCc1[nH]c(=S)[nH]c(=O)c1Cc1ccc(OCC(C)C)cc1 | 14
75 | COc1ccc(-n2nc(C(=O)N3CCC(C#N)CC3)c3c4ccccc4n(C)c3c2=O)cc1 | -55.5
76 | COc1cc(NC(=S)N2CCN(S(=O)(=O)c3ccc(C)cc3)CC2)cc(OC)c1 | -4.7
77 | O=C(Nc1nnc(-c2ccco2)o1)c1cccc(N2C(=O)CCC2=O)c1 | 7.91
78 | COc1ccc(C[C@@H]2CN3C(=NC[C@@H]3C)N2C[C@H](C)NC(=O)CCC2CCCCC2)cc1 | -67.4
79 | O=C(CN(Cc1ccc(F)cc1)C(=O)CCC(=O)Nc1nccs1)NCc1ccccc1 | -35.6
80 | COc1cc(OC)nc(Oc2ccccc2C(=O)Oc2cccc(C)c2)n1 | 7.95
81 | CCSc1nnc(NC(=O)CSc2nccn2-c2cc(C)cc(C)c2)s1 | -2.92
82 | OCCCc1nc2ccccc2n1CCOc1ccccc1 | -5.7
83 | CS(=O)(=O)c1ccccc1C(=O)N1CCN(Cc2ccccc2)CC1 | 23.7
84 | CC(C)(C)c1ccc(C(=O)NNc2ccc(F)cc2F)cc1 | 9.96
85 | CCOC(=O)C1CCCN(CCC(=O)Nc2ccccc2C)C1.Cl (stereo not shown) | 12.5

Source: publication PMC4336329 (PLoS ONE, 2015)
